Whole data set: some 16,000 sequences, median “rpm ratio (pull-down/input)” near 0.5, cut for the highest 2% near 5.5. The entries come from a sample that favours the highest values as a whole.

These results are taken from publication PMC12820563, “FoxP3 forms a head-to-head dimer in vivo and stabilizes its multimerization on adjacent microsatellites”.

For this assay, the target named is T1, MBP-FoxP3dN (Mus musculus, UniProt Q99JB6 188-423).
T1 sequence: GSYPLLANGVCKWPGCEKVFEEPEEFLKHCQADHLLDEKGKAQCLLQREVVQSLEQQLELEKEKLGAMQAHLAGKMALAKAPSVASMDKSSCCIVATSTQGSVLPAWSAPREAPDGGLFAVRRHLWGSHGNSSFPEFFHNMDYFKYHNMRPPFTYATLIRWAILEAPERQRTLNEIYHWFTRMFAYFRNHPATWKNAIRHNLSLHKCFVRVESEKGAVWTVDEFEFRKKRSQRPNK
Put plainly: PD-seq (MBP pull-down with sequencing); 20 mM Tris-HCl pH 7.5, 100 mM NaCl, 1.5 mM MgCl2, 0.4 uM protein, 0.1 uM dsDNA library, 30 min, room temperature, amylose pull-down; high values mean tight binding. The conditions noted are these: protein: recombinant; tags: His6-MBP; chain copies: 2; dsDNA, one strand shown. Summed up:
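Binding is the reads-per-million enrichment of pull-down relative to input, pooled across replicates. For this, 0.4 µM His6-MBP-tagged mouse FoxP3 or FoxP1 fragment lacking the N-terminus, made in E. coli, was incubated with 0.1 µM Klenow-filled double-stranded degenerate DNA library for 30 min at room temperature in Tris pH 7.5 buffer with NaCl and MgCl2. Complexes bound to amylose resin were washed three times before proteinase K released the DNA for PCR barcoding and Illumina sequencing.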
For “GATGATTGTTCTCCCAGCTGATGAATTACGCAGCTCGAGTAAACAAATTTTCCTAATCTTTCTGTTCAAGCGCCATCTAC”, the binding signal is 1.78 RPM ratio (pull-down/input).

Turning to “GATGATTGTTCTCCCAGCTGATGAATTCGCCTCCTCGAGTAAACAAATTTTCCTAATCTTTCTGTTCAAGCGCCATCTAC”, the binding signal is 2.15 RPM ratio (pull-down/input).

Consider “GATGATTGTTCTCCCAGCTGATGAATTTGTAATGTCGAGTAAACAAATTTTCCTAATCTTTCTGTTCAAGCGCCATCTAC”, for which the binding signal is 3.87 RPM ratio (pull-down/input).

“GATGATTGTTCTCCCAGCTGATGAATTGAGCATTTCGAGTAAACAAATTTTCCTAATCTTTCTGTTCAAGCGCCATCTAC”: the binding signal is 6.08 RPM ratio (pull-down/input).

“GATGATTGTTCTCCCAGCTGATGAATTCGAGACATCGAGTAAACAAATTTTCCTAATCTTTCTGTTCAAGCGCCATCTAC”: the binding signal was 0.446 RPM ratio (pull-down/input).

As to “GATGATTGTTCTCCCAGCTGATGAATTTGTTTTTTCGAGTAAACAAATTTTCCTAATCTTTCTGTTCAAGCGCCATCTAC”, the binding signal is 6.93 RPM ratio (pull-down/input).

“GATGATTGTTCTCCCAGCTGATGAATTCGTATATTCGAGTAAACAAATTTTCCTAATCTTTCTGTTCAAGCGCCATCTAC”: the binding signal is 2.61 RPM ratio (pull-down/input).

For the sequence “GATGATTGTTCTCCCAGCTGATGAATTATATGTATCGAGTAAACAAATTTTCCTAATCTTTCTGTTCAAGCGCCATCTAC”, the binding signal is 2.22 RPM ratio (pull-down/input).

Take “GATGATTGTTCTCCCAGCTGATGAATTAACAATGTCGAGTAAACAAATTTTCCTAATCTTTCTGTTCAAGCGCCATCTAC”: the binding signal is 0.512 RPM ratio (pull-down/input).

As to “GATGATTGTTCTCCCAGCTGATGAATTGTGACAGTCGAGTAAACAAATTTTCCTAATCTTTCTGTTCAAGCGCCATCTAC”, the binding signal is 0.817 RPM ratio (pull-down/input).

For the sequence “GATGATTGTTCTCCCAGCTGATGAATTGTTTACCTCGAGTAAACAAATTTTCCTAATCTTTCTGTTCAAGCGCCATCTAC”, the binding signal is 7.12 RPM ratio (pull-down/input).

As to “GATGATTGTTCTCCCAGCTGATGAATTTGCGTGTTCGAGTAAACAAATTTTCCTAATCTTTCTGTTCAAGCGCCATCTAC”, the binding signal was 3.79 RPM ratio (pull-down/input).

For the sequence “GATGATTGTTCTCCCAGCTGATGAATTTGTCATTTCGAGTAAACAAATTTTCCTAATCTTTCTGTTCAAGCGCCATCTAC”, the binding signal is 5.68 RPM ratio (pull-down/input).

For the sequence “GATGATTGTTCTCCCAGCTGATGAATTTTGTCTCTCGAGTAAACAAATTTTCCTAATCTTTCTGTTCAAGCGCCATCTAC”, the binding signal is 2.39 RPM ratio (pull-down/input).

Take “GATGATTGTTCTCCCAGCTGATGAATTTTTTACATCGAGTAAACAAATTTTCCTAATCTTTCTGTTCAAGCGCCATCTAC”: the binding signal is 0.25 RPM ratio (pull-down/input).

As to “GATGATTGTTCTCCCAGCTGATGAATTTATTACGTCGAGTAAACAAATTTTCCTAATCTTTCTGTTCAAGCGCCATCTAC”, the binding signal is 1.22 RPM ratio (pull-down/input).

On to “GATGATTGTTCTCCCAGCTGATGAATTTTTTACCTCGAGTAAACAAATTTTCCTAATCTTTCTGTTCAAGCGCCATCTAC”, for which the binding signal is 0.228 RPM ratio (pull-down/input).

Turning to “GATGATTGTTCTCCCAGCTGATGAATTATGATTGTCGAGTAAACAAATTTTCCTAATCTTTCTGTTCAAGCGCCATCTAC”, the binding signal is 4.27 RPM ratio (pull-down/input).
